Assay results taken from PubChem BioAssay (NCATS).
Records with an inconclusive call do not appear. Calls of active or inactive are those of the source. Calls come from the whole dose curve; as a rule, active = well fitted curve in the direction sought with a large enough effect; inconclusive = small, poorly fitted or top-dose-only effect, or another doubt; inactive = no such curve, though single readings can be large; an effect the other way counts as inactive or inconclusive.

Tests used:
[1] = qHTS of pediatric cancer cell lines to identify multiple opportunities for drug repurposing: Primary screen for TC32 cells (AID 1347089); note: nearly all actives have a fitted effect of over 60% in size
Outline: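 Luminescent ATP read-out (CellTiter-Glo) of metabolically active TC32 cells after 48 h exposure. Concentration-response curves came from 11-point (MIPE, 0.78 nM–46 µM) or 8-point (NPC, 0.59 nM–46 µM) primary titrations; follow-up used 11 points.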

[2] = qHTS of pediatric cancer cell lines to identify multiple opportunities for drug repurposing: Primary screen for A673 cells (AID 1347092); note: nearly all actives have a fitted effect of over 45% in size
Outline: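 Cell viability of A673 measured by CellTiter-Glo ATP luminescence after 48 hours compound exposure. Dilution series spanned 0.78 nM to 46 µM (MIPE, 11-point) or 0.59 nM to 46 µM (NPC, 8-point); bortezomib 2.3 uM positive control.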

[3] = qHTS of pediatric cancer cell lines to identify multiple opportunities for drug repurposing: Primary screen for SK-N-MC cells (AID 1347093)
Outline: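 Metabolically active cells were quantified by ATP-dependent luminescence (CellTiter-Glo, 15 min at room temperature) following 48 h treatment. Cells had been plated at 500-1,000 per well and settled for 5 h beforehand.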

[4] = qHTS of pediatric cancer cell lines to identify multiple opportunities for drug repurposing: Primary screen for BT-37 cells (AID 1347094)
Outline: (§1)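 Cells plated at 500-1,000/well in growth medium, compounds added after 5 h. MIPE tested at 11 points (from 0.78 nM), NPC at 8 points (from 0.59 nM). CellTiter-Glo luminescence after 48 h; concentration-response curves from primary screen.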

[5] = qHTS of pediatric cancer cell lines to identify multiple opportunities for drug repurposing: Primary screen for NB-EBc1 cells (AID 1347095)
Outline: as §1

[6] = qHTS of pediatric cancer cell lines to identify multiple opportunities for drug repurposing: Primary screen for Saos-2 cells (AID 1347097); note: nearly all actives have a fitted effect of over 40% in size
Outline: as §1

[7] = qHTS of pediatric cancer cell lines to identify multiple opportunities for drug repurposing: Primary screen for LAN-5 cells (AID 1347100)
Outline: (§2)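 Cells (500-1,000/well) in growth media were settled 5 h at 37 degrees C, then given compounds for 48 h. Viability was read as CellTiter-Glo luminescence. Primary runs used MIPE at 11 points (0.78 nM-46 µM) and NPC at 8 points (0.59 nM-46 µM); follow-ups used 11 points.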

[8] = qHTS of pediatric cancer cell lines to identify multiple opportunities for drug repurposing: Primary screen for BT-12 cells (AID 1347101); note: nearly all actives have a fitted effect of over 25% in size
Outline: (§3)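 Cells (500-1,000/well) rested 5 h, then received compounds for 48 h; metabolically active cells were measured by CellTiter-Glo luminescence. Final concentrations spanned up to 46 µM (MIPE, 11-point) or 0.59 nM-46 µM (NPC, 8-point) in primary screens, 11-point in follow-ups.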

[9] = qHTS of pediatric cancer cell lines to identify multiple opportunities for drug repurposing: Primary screen for Rh18 cells (AID 1347102); note: nearly all actives have a fitted effect of over 65% in size
Outline: as §2

[10] = qHTS of pediatric cancer cell lines to identify multiple opportunities for drug repurposing: Primary screen for OHS-50 cells (AID 1347103); note: nearly all actives have a fitted effect of over 40% in size
Outline: as §3

[11] = qHTS of pediatric cancer cell lines to identify multiple opportunities for drug repurposing: Primary screen for control Hh wild type fibroblast cells (AID 1347106); note: nearly all actives have a fitted effect of over 55% in size
Outline: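 Viability after 48 h compound treatment at 37C, 500-1,000 cells/well, read as ATP luminescence with CellTiter-Glo. Primary screens used 11-point (MIPE, 0.78 nM-46 µM) or 8-point (NPC, 0.59 nM-46 µM) final concentrations; follow-up screens used 11-point dilutions.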

[12] = qHTS of pediatric cancer cell lines to identify multiple opportunities for drug repurposing: Primary screen for SK-N-SH cells (AID 1347098); note: nearly all actives have a fitted effect of over 65% in size
Outline: as §3

[13] = qHTS of pediatric cancer cell lines to identify multiple opportunities for drug repurposing: Primary screen for NB1643 cells (AID 1347099); note: nearly all actives have a fitted effect of over 50% in size
Outline: as §1

[14] = qHTS of pediatric cancer cell lines to identify multiple opportunities for drug repurposing: Primary screen for RD cells (AID 1347104); note: nearly all actives have a fitted effect of over 55% in size
Outline: as §1

[15] = qHTS of pediatric cancer cell lines to identify multiple opportunities for drug repurposing: Primary screen for U-2 OS cells (AID 1347096); note: nearly all actives have a fitted effect of over 50% in size
Outline: as §2

[16] = qHTS of pediatric cancer cell lines to identify multiple opportunities for drug repurposing: Primary screen for DAOY cells (AID 1347090); note: nearly all actives have a fitted effect of over 55% in size
Outline: (§4)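 Eight- or eleven-point concentration series, 48 h treatment at 37 degrees C in growth media; readout CellTiter-Glo luminescence. Potency and efficacy were taken from the concentration-response curves.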

[17] = qHTS of pediatric cancer cell lines to identify multiple opportunities for drug repurposing: Primary screen for SJ-GBM2 cells (AID 1347091)
Outline: as §4

[18] = qHTS of pediatric cancer cell lines to identify multiple opportunities for drug repurposing: Primary screen for MG 63 (6-TG R) cells (AID 1347105); note: nearly all actives have a fitted effect of over 50% in size
Outline: as §1
Potency is the fitted concentration of half-maximal effect.

Structure (SMILES) | Potency [1] | Potency [2] | Potency [3] | Potency [4] | Potency [5] | Potency [6] | Potency [7] | Potency [8] | Potency [9] | Potency [10] | Potency [11] | Potency [12] | Potency [13] | Potency [14] | Potency [15] | Potency [16] | Potency [17] | Potency [18]
Cc1cc(C(=O)N2CCN(c3cccc(Cl)c3)CC2)n(-c2ccccc2)n1 | 2.94 µM (active) | 0.59 µM (active) | 0.118 µM (active) | 6.11 µM (active) | 0.0662 µM (active) | 0.118 µM (active) | 0.743 µM (active) | 6.85 µM (active) | inactive | 1.37 µM (active) | – | – | – | – | – | – | – | –
C[C@@H]1CN(CC(=O)Nc2ccc3c(c2)Cc2cccc(-c4cc(=O)cc(N5CCOCC5)o4)c2S3)C[C@H](C)O1 | inactive | 14.8 µM (active) | 4.18 µM (active) | – | 18.7 µM (active) | 10.5 µM (active) | 18.7 µM (active) | – | 18.7 µM (active) | 21.7 µM (active) | inactive | – | – | – | – | – | – | –
CC(C)c1cc(-c2n[nH]c(=O)n2-c2ccc3c(ccn3C)c2)c(O)cc1O | 0.131 µM (active) | 0.118 µM (active) | 0.0526 µM (active) | 0.122 µM (active) | 0.0935 µM (active) | 0.118 µM (active) | 0.0662 µM (active) | – | 0.0833 µM (active) | 0.153 µM (active) | – | 0.242 µM (active) | 0.0662 µM (active) | 0.059 µM (active) | – | – | – | –
Cc1cnc(-c2cnc(NCCNc3ccc(C#N)cn3)nc2-c2ccc(Cl)cc2Cl)[nH]1 | inactive | 1.87 µM (active) | 0.105 µM (active) | inactive | – | – | inactive | – | – | inactive | – | – | – | – | inactive | – | – | –
O=C(Nc1cn[nH]c1-c1nc2ccc(CN3CCOCC3)cc2[nH]1)NC1CC1 | – | 1.48 µM (active) | 0.059 µM (active) | 12.2 µM (active) | 1.48 µM (active) | 0.935 µM (active) | 0.0105 µM (active) | 7.69 µM (active) | 0.935 µM (active) | 1.53 µM (active) | 10.5 µM (active) | 0.242 µM (active) | 5.26 µM (active) | 5.9 µM (active) | 4.69 µM (active) | 3.72 µM (active) | 0.59 µM (active) | 7.43 µM (active)
CN(C)CC=CC(=O)Nc1cc2c(Nc3ccc(F)c(Cl)c3)ncnc2cc1O[C@H]1CCOC1 | – | 3.72 µM (active) | 1.66 µM (active) | 21.7 µM (active) | 9.35 µM (active) | 10.5 µM (active) | 7.43 µM (active) | 21.7 µM (active) | 14.8 µM (active) | 3.06 µM (active) | – | 24.1 µM (active) | 0.296 µM (active) | 5.9 µM (active) | 18.7 µM (active) | 5.9 µM (active) | 3.72 µM (active) | 14.8 µM (active)
COc1ccc(OC)c(-c2nnc3ccc(-c4ccc(OC)c(O[C@@H]5CCOC5)c4)nn23)c1 | inactive | – | 18.7 µM (active) | 27.3 µM (active) | inactive | 29.6 µM (active) | 26.4 µM (active) | 9.68 µM (active) | 13.2 µM (active) | 17.2 µM (active) | – | 30.4 µM (active) | 18.7 µM (active) | 16.6 µM (active) | – | – | – | –
Nc1ncnc2c1c(-c1cccc(OCc3ccccc3)c1)cn2C1CC(CN2CCCC2)C1 (stereo unspecified) | 6.58 µM (active) | 18.7 µM (active) | 0.662 µM (active) | – | 4.69 µM (active) | 0.743 µM (active) | 1.32 µM (active) | 27.3 µM (active) | 18.7 µM (active) | 0.432 µM (active) | – | 21.5 µM (active) | 4.18 µM (active) | 5.26 µM (active) | – | – | – | 18.7 µM (active)
CC(=O)OCC(=O)[C@@]1(O)[C@H](C)C[C@H]2[C@@H]3C=C(C)C4=Cc5c(cnn5-c5ccccc5)C[C@]4(C)[C@@H]3[C@@H](O)C[C@@]21C | – | 2.96 µM (active) | 1.18 µM (active) | 19.3 µM (active) | 3.72 µM (active) | 18.7 µM (active) | – | 21.7 µM (active) | 13.2 µM (active) | 19.3 µM (active) | inactive | inactive | 13.2 µM (active) | 16.6 µM (active) | 18.7 µM (active) | 11.8 µM (active) | 5.26 µM (active) | 18.7 µM (active)
Cc1cc(Nc2nc(N[C@@H](C)c3ccc(F)cc3)c(C#N)cc2F)n[nH]1 | 2.62 µM (active) | 1.18 µM (active) | 0.743 µM (active) | – | 0.662 µM (active) | 2.35 µM (active) | 0.418 µM (active) | inactive | – | – | – | 3.41 µM (active) | 0.935 µM (active) | – | inactive | – | – | 3.72 µM (active)
Cc1ccc(C(N)=O)cc1Nc1nccc(-c2cn(C(C)C)c3cnccc23)n1 | – | 3.72 µM (active) | 5.9 µM (active) | 9.68 µM (active) | 4.18 µM (active) | 4.69 µM (active) | – | 6.85 µM (active) | – | 9.68 µM (active) | inactive | – | inactive | 16.6 µM (active) | inactive | 11.8 µM (active) | 7.43 µM (active) | –
